Holding throughout (assay): DAPPL (digital affinity profiling via proximity ligation, sequencing); 10 mM Tris-HCl pH 7.5, 50 mM NaCl, 1 mM DTT, 4% glycerol, room temperature, 30 min; GST-TFs on glutathione beads, 16-mer random dsDNA library, 0.1% formaldehyde crosslink after washing; high values mean tight binding
One assay addresses T1, FLI1 (Homo sapiens, UniProt Q01543 1-452).
T1 sequence: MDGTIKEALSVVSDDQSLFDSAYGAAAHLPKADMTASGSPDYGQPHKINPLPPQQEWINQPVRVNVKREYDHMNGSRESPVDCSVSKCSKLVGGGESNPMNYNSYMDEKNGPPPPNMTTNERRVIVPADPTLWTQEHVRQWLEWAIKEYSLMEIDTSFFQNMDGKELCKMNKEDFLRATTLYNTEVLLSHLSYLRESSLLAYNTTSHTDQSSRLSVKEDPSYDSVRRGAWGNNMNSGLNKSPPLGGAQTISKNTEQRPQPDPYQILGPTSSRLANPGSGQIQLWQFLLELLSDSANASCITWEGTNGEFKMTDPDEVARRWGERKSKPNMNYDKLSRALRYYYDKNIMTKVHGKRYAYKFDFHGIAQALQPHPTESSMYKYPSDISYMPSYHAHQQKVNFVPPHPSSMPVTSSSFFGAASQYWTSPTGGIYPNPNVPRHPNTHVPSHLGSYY
The settings on record: protein: recombinant; tags: N-terminal GST; dsDNA, one strand shown. A digest of the protocol: (§1)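 Each value of binding signal is a hexamer's read frequency for a factor divided by the same hexamer's frequency in the tag-only sample. Barcoded, bead-captured GST fusions of human transcription factors made in yeast were pooled with that sample and incubated with 200 nmole of a random double-stranded 16-mer DNA library in Tris/NaCl/DTT/glycerol buffer at room temperature for 30 min. Washing, 0.1% formaldehyde crosslinking, proximity ligation, PCR and Illumina NextSeq500 sequencing followed.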

The target in the next assay is T2, ELK1 (Homo sapiens, UniProt P19419 1-428).
T2 sequence: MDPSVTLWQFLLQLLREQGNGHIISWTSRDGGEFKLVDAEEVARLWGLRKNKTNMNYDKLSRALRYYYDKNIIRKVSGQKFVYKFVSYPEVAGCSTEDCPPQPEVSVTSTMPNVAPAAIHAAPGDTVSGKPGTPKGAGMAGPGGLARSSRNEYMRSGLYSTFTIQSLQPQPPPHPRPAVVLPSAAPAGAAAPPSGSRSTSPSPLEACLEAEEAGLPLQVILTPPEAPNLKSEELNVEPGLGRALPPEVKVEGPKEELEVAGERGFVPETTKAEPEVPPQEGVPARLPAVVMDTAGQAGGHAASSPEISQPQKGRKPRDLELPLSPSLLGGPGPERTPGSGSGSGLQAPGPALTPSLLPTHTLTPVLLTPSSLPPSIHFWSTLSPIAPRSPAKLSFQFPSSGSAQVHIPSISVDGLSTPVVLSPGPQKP
The settings on record: protein: recombinant; tags: N-terminal GST; dsDNA, one strand shown. The method in brief: as §1

The target in the next assay is T3, GABPA (Homo sapiens, UniProt Q06546 1-454).
T3 sequence: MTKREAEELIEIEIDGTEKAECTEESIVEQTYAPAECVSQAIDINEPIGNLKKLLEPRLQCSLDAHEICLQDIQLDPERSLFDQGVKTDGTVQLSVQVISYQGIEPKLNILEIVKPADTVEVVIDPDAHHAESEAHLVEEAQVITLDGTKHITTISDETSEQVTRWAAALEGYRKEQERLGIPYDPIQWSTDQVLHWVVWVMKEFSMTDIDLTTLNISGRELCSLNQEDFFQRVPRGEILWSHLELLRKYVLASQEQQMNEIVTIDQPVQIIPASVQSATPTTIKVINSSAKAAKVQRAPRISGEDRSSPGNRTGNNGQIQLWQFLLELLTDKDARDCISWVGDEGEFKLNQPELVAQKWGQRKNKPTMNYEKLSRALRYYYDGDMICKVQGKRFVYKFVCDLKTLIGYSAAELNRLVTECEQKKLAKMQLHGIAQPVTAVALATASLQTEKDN
Conditions: protein: recombinant; tags: N-terminal GST; dsDNA, one strand shown. The method in brief: as §1

For another assay, the target named is T4, ERG (Homo sapiens, UniProt P11308 1-479).
T4 sequence: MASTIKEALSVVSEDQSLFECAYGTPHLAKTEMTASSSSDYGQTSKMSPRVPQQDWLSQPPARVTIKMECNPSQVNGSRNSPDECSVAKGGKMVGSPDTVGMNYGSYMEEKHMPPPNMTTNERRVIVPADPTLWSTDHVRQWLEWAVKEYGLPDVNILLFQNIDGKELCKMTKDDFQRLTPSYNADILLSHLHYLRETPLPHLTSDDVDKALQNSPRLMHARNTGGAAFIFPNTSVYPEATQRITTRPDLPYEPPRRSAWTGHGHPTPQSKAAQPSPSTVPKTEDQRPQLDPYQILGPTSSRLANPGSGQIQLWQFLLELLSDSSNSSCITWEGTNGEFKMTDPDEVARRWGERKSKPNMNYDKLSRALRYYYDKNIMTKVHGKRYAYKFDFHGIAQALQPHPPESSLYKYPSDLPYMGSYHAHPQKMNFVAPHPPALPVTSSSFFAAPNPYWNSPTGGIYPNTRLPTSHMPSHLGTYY
Conditions: protein: recombinant; tags: N-terminal GST; dsDNA, one strand shown. The method in brief: as §1

For a further assay, the target named is ELF1 (Homo sapiens, UniProt P32519 1-619). The settings on record: protein: recombinant; tags: N-terminal GST; dsDNA, one strand shown. A digest of the protocol:
as §1

The next assay deals with T5, EHF (Homo sapiens, UniProt Q9NZC4 1-300).
T5 sequence: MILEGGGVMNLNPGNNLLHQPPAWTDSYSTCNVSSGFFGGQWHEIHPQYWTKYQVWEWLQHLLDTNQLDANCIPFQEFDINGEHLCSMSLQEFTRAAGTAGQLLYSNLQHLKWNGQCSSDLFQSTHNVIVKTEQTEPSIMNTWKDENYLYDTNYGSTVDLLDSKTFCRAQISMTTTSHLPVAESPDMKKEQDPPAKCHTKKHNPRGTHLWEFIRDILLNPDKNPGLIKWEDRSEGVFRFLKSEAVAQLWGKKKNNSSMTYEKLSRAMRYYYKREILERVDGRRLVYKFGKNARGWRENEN
Conditions: protein: recombinant; tags: N-terminal GST; dsDNA, one strand shown. The method in brief: as §1

In the next assay the target is SPI1 (Homo sapiens, UniProt P17947 1-270). Conditions: protein: recombinant; tags: N-terminal GST; dsDNA, one strand shown. The method in brief:
as §1

In the next assay the target is SPIB (Homo sapiens, UniProt Q01892 1-262). The settings on record: protein: recombinant; tags: N-terminal GST; dsDNA, one strand shown. The method in brief: as §1
SPIB, sequence (Q01892 whole entry): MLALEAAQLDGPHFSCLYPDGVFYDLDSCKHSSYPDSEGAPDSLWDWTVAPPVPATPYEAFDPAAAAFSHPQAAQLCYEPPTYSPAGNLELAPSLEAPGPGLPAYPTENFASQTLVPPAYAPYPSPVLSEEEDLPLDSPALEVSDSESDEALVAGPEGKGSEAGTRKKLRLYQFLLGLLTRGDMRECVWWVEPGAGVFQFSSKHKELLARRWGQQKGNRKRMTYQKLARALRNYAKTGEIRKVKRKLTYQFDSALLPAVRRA
The next assay deals with T6, ELK3 (Homo sapiens, UniProt P41970 1-407).
T6 sequence: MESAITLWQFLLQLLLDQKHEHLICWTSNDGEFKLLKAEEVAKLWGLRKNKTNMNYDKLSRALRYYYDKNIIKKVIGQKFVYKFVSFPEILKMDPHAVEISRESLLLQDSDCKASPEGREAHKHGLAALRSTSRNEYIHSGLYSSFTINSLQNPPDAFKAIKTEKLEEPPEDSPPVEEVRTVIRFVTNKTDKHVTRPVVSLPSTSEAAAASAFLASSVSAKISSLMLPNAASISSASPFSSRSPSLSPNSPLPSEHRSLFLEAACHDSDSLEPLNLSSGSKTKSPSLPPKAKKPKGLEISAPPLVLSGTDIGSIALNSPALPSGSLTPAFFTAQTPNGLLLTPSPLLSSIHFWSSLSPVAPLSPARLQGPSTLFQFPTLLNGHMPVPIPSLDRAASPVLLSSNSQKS
The settings on record: protein: recombinant; tags: N-terminal GST; dsDNA, one strand shown. The method in brief:
as §1

A further assay has as its target ETV5 (Homo sapiens, UniProt P41161 1-510). The settings on record: protein: recombinant; tags: N-terminal GST; dsDNA, one strand shown. The method in brief: as §1
The next assay deals with HSF1 (Homo sapiens, UniProt Q00613 1-529). Conditions: protein: recombinant; tags: N-terminal GST; chain copies: 3; dsDNA, one strand shown. A digest of the protocol: as §1
HSF1, sequence (Q00613 whole entry): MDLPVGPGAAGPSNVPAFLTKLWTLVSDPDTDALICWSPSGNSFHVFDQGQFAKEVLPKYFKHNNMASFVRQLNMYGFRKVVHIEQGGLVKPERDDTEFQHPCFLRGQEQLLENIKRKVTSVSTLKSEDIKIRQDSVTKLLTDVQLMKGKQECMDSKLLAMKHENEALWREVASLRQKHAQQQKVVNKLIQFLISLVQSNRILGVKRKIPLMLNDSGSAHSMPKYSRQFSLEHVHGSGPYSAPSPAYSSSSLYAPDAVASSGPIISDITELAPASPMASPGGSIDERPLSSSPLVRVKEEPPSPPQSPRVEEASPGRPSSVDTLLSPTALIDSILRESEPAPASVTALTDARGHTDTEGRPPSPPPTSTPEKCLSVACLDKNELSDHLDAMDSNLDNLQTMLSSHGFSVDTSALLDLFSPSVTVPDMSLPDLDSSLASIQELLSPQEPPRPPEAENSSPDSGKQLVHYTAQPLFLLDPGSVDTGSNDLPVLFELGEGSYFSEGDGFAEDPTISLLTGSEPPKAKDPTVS
The target of the next assay is ELF4 (Homo sapiens, UniProt Q99607 1-663). Conditions: protein: recombinant; tags: N-terminal GST; dsDNA, one strand shown. The method in brief: as §1
ELF4, sequence (Q99607 whole entry): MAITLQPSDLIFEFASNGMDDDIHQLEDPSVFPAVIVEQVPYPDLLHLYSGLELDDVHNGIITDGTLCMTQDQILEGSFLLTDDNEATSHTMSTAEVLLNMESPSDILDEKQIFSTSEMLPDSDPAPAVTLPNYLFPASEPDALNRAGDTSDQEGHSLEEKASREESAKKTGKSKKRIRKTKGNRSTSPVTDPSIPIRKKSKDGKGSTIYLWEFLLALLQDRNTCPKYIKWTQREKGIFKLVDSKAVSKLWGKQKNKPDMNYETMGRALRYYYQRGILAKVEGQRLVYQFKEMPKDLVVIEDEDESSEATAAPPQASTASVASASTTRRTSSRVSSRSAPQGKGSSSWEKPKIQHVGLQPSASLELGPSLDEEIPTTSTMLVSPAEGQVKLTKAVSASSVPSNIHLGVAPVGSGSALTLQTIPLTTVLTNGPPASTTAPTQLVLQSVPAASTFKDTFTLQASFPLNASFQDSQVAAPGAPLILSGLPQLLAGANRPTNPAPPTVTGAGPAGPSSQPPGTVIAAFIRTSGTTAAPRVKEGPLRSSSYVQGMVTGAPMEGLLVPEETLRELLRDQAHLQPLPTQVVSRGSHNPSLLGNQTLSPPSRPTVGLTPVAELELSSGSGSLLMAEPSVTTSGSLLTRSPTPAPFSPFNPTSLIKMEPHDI
The target of the next assay is T7, ELK4 (Homo sapiens, UniProt P28324-2 1-405).
T7 sequence: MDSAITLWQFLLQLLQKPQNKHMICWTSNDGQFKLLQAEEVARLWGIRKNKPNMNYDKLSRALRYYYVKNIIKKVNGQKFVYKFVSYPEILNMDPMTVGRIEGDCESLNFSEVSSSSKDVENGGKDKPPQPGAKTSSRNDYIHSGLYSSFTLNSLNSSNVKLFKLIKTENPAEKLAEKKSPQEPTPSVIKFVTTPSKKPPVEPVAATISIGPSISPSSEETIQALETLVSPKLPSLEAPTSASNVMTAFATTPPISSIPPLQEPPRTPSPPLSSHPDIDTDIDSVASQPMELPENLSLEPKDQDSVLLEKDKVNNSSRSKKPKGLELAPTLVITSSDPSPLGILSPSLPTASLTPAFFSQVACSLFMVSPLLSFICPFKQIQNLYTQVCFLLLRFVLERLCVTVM
Conditions: protein: recombinant; tags: N-terminal GST; dsDNA, one strand shown. The method in brief: as §1

The next assay addresses T8, ETV2 (Homo sapiens, UniProt O00321 1-342).
T8 sequence: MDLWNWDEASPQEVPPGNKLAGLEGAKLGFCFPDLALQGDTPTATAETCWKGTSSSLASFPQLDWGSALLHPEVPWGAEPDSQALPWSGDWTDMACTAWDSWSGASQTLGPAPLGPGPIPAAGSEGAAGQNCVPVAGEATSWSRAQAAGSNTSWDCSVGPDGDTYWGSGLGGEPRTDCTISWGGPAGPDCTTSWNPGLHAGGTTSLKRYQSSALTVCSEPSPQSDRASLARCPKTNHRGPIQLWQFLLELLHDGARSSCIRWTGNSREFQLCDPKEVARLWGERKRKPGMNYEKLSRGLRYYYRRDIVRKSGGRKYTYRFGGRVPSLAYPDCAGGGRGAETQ
The settings on record: protein: recombinant; tags: N-terminal GST; dsDNA, one strand shown. A digest of the protocol: as §1

For another assay, the target named is T9, ELF3 (Homo sapiens, UniProt P78545 1-371).
T9 sequence: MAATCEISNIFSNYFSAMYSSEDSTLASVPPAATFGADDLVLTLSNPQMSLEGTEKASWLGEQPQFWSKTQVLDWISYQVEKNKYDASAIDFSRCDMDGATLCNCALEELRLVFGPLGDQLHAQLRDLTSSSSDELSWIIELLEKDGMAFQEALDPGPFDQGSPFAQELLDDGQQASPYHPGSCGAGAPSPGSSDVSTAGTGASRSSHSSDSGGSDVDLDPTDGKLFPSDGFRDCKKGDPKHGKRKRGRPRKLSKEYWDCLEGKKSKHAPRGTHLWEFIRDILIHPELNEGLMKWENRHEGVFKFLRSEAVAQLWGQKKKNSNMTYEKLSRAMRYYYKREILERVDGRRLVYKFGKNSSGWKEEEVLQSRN
Conditions: protein: recombinant; tags: N-terminal GST; dsDNA, one strand shown. The method in brief: as §1

A further assay deals with CRX (Homo sapiens, UniProt O43186 1-299). The settings on record: protein: recombinant; tags: N-terminal GST; dsDNA, one strand shown. A digest of the protocol: as §1
CRX, sequence (O43186 whole entry): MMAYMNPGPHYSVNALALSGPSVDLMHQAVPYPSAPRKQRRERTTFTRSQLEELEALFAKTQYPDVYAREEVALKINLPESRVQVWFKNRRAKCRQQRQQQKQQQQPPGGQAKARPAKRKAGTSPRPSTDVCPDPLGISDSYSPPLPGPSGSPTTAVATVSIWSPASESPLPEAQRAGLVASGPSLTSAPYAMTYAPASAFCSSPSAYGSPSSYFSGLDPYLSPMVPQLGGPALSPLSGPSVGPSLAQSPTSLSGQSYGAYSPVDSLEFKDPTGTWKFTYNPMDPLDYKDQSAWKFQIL
Another assay deals with ETV1 (Homo sapiens, UniProt P50549 1-477). Conditions: protein: recombinant; tags: N-terminal GST; dsDNA, one strand shown. A digest of the protocol:
as §1

ETV1, sequence (P50549 whole entry): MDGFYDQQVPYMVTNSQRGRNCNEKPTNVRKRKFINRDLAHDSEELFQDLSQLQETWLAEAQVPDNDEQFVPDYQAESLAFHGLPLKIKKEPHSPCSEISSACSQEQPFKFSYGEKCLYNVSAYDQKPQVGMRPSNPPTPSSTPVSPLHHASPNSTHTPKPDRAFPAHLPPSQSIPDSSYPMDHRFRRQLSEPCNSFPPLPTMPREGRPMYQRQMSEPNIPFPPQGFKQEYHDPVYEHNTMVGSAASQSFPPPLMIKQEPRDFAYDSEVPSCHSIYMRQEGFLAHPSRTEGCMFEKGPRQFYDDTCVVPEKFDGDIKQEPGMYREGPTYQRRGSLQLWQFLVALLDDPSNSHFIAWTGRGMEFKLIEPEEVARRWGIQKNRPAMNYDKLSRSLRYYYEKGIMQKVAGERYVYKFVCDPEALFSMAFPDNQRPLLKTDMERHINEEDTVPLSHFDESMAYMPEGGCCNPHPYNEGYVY
ELF1, sequence (P32519 whole entry): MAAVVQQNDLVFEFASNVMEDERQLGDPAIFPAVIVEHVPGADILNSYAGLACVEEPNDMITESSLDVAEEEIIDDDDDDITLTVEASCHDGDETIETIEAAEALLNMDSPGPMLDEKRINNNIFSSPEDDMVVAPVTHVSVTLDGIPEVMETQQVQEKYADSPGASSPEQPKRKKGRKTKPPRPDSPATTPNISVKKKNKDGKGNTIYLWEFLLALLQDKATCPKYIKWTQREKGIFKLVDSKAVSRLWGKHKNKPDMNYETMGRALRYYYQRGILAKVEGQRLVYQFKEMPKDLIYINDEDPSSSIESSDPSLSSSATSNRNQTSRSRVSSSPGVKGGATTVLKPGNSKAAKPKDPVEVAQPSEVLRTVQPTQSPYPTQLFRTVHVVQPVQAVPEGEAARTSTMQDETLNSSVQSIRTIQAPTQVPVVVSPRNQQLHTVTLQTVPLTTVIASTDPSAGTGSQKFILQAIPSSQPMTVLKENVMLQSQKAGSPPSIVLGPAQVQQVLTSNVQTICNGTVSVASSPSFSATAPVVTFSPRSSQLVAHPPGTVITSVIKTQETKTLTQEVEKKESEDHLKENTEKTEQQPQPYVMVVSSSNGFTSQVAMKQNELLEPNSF
ETV5, sequence (P41161 whole entry): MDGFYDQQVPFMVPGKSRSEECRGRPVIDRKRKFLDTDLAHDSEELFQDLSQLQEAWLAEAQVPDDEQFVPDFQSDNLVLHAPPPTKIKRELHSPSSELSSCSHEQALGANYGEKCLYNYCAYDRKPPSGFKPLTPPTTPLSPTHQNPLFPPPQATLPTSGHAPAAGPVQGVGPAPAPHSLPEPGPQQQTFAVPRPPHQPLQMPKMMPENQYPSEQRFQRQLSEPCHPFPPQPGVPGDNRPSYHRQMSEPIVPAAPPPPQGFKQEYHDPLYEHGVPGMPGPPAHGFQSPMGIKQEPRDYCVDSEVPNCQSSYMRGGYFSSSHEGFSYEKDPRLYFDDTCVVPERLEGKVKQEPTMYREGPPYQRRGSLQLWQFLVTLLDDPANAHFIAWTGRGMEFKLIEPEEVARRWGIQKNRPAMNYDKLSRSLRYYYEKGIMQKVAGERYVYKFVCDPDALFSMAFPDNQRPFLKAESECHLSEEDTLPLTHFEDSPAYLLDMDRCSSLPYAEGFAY

Take ATTGAA: the binding signal with FLI1 was 1.07 fold enrichment (6-mer frequency, TF over GST control); in the assay with ELK1, 1.16 fold enrichment (6-mer frequency, TF over GST control); with GABPA, 1.07 fold enrichment (6-mer frequency, TF over GST control); in the assay with ERG, 1.05 fold enrichment (6-mer frequency, TF over GST control); with ELF1, 1.06 fold enrichment (6-mer frequency, TF over GST control); with EHF it was 1.03 fold enrichment (6-mer frequency, TF over GST control). Besides, the binding signal in the assay with SPI1 was 1.04 fold enrichment (6-mer frequency, TF over GST control); in the assay with SPIB, 1.09 fold enrichment (6-mer frequency, TF over GST control); in the assay with ELK3 it was 1.11 fold enrichment (6-mer frequency, TF over GST control); in the assay with ETV5, 1.05 fold enrichment (6-mer frequency, TF over GST control); with HSF1, 1.01 fold enrichment (6-mer frequency, TF over GST control); with ELF4, 1.01 fold enrichment (6-mer frequency, TF over GST control). In addition, the binding signal in the assay with ELK4 was 1.06 fold enrichment (6-mer frequency, TF over GST control); with ETV2 it was 1 fold enrichment (6-mer frequency, TF over GST control); with ELF3, 1.07 fold enrichment (6-mer frequency, TF over GST control); in the assay with CRX it was 1.06 fold enrichment (6-mer frequency, TF over GST control); with ETV1, 1.15 fold enrichment (6-mer frequency, TF over GST control).

The values above are taken from paper PMC7862700, “An all-to-all approach to the identification of sequence-specific readers for epigenetic DNA modifications on cytosine”.
